According to PubChem BioAssay (Tox21):
Inconclusive results are not listed. Active and inactive are the calls of the source. Unless noted, the call rests on the fitted dose curve.

Assays:
[1] = Nuclear factor erythroid 2-related factor 2/antioxidant responsive element (Nrf2/ARE) small molecule agonists: qHTS cell viability counter screen in human keratinocytes (AID 1919968; active means well fitted curve in the direction sought with a large enough effect in the repeat runs; an effect the other way counts as inactive or inconclusive; further: nearly all actives have a fitted effect of over 55% in size)
Summary of the method: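 Fluorescence read-out from CellTiter-Fluor after 1 h at 37 C. Wells held HaCaT-derived ARE-luciferase reporter cells (1,500/well) treated 23 h with DMSO-dissolved compounds. Run in the same wells as the luciferase agonist read.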

[2] = Nuclear factor erythroid 2-related factor 2/antioxidant responsive element (Nrf2/ARE) small molecule agonists: luciferase reporter gene qHTS assay in human keratinocytes (AID 1919969); further: nearly all actives have a fitted effect of over 35% in size
[3] = target: Gonadotropin-releasing hormone receptor (Homo sapiens) (UniProt P30968); assay: Human gonadotropin-releasing hormone receptor (GnRHR) small molecule agonists, calcium flux assay in GnRHR-HEK293 cells (AID 1920063); further: nearly all actives have a fitted effect of over 35% in size
Summary of the method: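 Calcium-dye fluorescence, Ex/Em=480/540, recorded every 1 sec over 3 min after compound addition to GnRHR-HEK293 cells. Cells had been seeded 18 hours earlier and dye-loaded for 1 hour at 37 C. Fifteen concentrations, triplicates.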

[4] = target: KiSS-1 receptor (Homo sapiens) (UniProt Q969F8); assay: Human kisspeptin (KISS1R) small molecule agonists, calcium flux assay in KISS1R-HEK293 cells (AID 1920064; active means well fitted curve in the direction sought with a large enough effect in the repeat runs; an effect the other way counts as inactive or inconclusive)
Summary of the method: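 Calcium flux read-out: kinetic fluorescence at Ex/Em=480/540, 1 s intervals over 3 min, after pin-tool compound addition to dye-loaded KISS1R-HEK293 cells. Fifteen concentrations, triplicates.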

[5] = G protein-coupled receptor (GPCR) small molecule agonists, calcium flux assay: HEK293 wild type cell line counter screen (AID 1920065)
Summary of the method: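 Agonist mode; 18 h seeding at 37 C, 1 h dye load at 37 C; compounds pinned from DMSO, ATP as positive control; kinetic fluorescence 480/540 nm, 3 min, 1 s reads; 15 concentrations, triplicate.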

[6] = p53 small molecule agonists, cell-based qHTS assay with human liver microsomes (AID 1963577);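 further: p53 response element beta-lactamase reporter cells with liver microsomes plus NADPH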
Summary of the method: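 Reporter activation was measured by LiveBLAzer fluorescence intensity in p53RE-bla cells, which had been exposed to compounds for 16 h at 37 C alongside 0.5 mg/mL human liver microsomes and 0.5 mg/mL NADPH (final concentrations).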

[7] = p53 small molecule agonists, cell-based qHTS assay with rat liver microsomes (AID 1963578)
Summary of the method: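 Compound in DMSO added to p53RE-bla cells 5 h post-plating; rat microsomes/NADPH 0.5 mg/mL final; 16 h, 37 C; LiveBLAzer 2 h RT.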

[8] = p53 small molecule agonists, cell-based qHTS assay with human liver microsomes: qHTS cell viability counter screen (AID 1963579); further: nearly all actives have a fitted effect of over 45% in size
Summary of the method: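 HLM-supplemented (0.5 mg/mL final) and NADPH-supplemented (0.5 mg/mL final) p53RE-bla cultures, 4,000 cells per well, were dosed with compounds in DMSO for 16 h at 37 C; luminescent ATP detection (CellTiter-Glo, 30 min, room temperature) quantified surviving cells.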

[9] = p53 small molecule agonists, cell-based qHTS assay with rat liver microsomes: qHTS cell viability counter screen (AID 1963580); further: nearly all actives have a fitted effect of over 45% in size
Summary of the method: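 After the beta-lactamase ratio was read, CellTiter-Glo was added to the same wells and luminescence measured at 30 min; cells had been treated 16 h at 37 C with compounds, rat liver microsomes and NADPH (0.5 mg/mL final each).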

[10] = p53 small molecule agonists, cell-based qHTS assay: qHTS cell viability counter screen (AID 1963581); further: nearly all actives have a fitted effect of over 45% in size
Summary of the method: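 Cytotoxicity read-out: ATP-based luminescence (CellTiter-Glo, 30 min RT) measured in the same wells as the p53 reporter assay, HCT-116 p53RE-bla cells, 16 h compound exposure at 37 C.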

[11] = p53 small molecule agonists, cell-based qHTS assay (AID 1963582; active means well fitted activation curve with a large enough effect in the signal ratio in the repeat runs, not every such curve was filed as active; the % refers to the signal ratio)
Summary of the method: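 Fluorescence intensity read-out of a beta-lactamase reporter under a p53 response element. Cells were exposed to DMSO-dissolved compounds for 16 h at 37 C, then developed with FRET substrate for 2 h at RT.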

[12] = target: 5-hydroxytryptamine receptor 2A (Homo sapiens) (UniProt P28223); assay: 5-hydroxytryptamine receptor 2A (HTR2A) small molecule antagonists, cell-based qHTS assay (AID 1963586); further: nearly all actives have a fitted effect of over 45% in size
Summary of the method: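 CHO cells stably expressing human HTR2A were plated for 18 h at 37 C, then loaded with calcium dye for 1 h. Compounds were preincubated 5 min at room temperature before DOI (4 nM solution) was added. Kinetic fluorescence was read for 3 min.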

[13] = target: 5-hydroxytryptamine receptor 2A (Homo sapiens) (UniProt P28223); assay: 5-hydroxytryptamine receptor 2A (HTR2A) small molecule agonists, cell-based qHTS assay (AID 1963587); further: nearly all actives have a fitted effect of over 30% in size
Summary of the method: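 CHO cells stably expressing human HTR2A, plated 18 h, loaded with calcium dye 1 h at 37 C. Agonist mode: compounds added and intracellular calcium fluorescence recorded kinetically for 2 min at 1 sec intervals.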

[14] = target: Muscarinic acetylcholine receptor M1 (Homo sapiens) (UniProt P11229); assay: Cholinergic receptor muscarinic 1 (CHRM1) small molecule antagonists, cell-based qHTS assay (AID 1963588); further: nearly all actives have a fitted effect of over 40% in size
Summary of the method: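 Compounds were tested at 15 concentrations in three independent runs. Dye-loaded CHRM1-CHO cells were exposed 5 min at room temperature before stimulation by acetylcholine added at 50nM. Intracellular calcium was read kinetically on FDSS for 3 min.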

[15] = target: Muscarinic acetylcholine receptor M1 (Homo sapiens) (UniProt P11229); assay: Cholinergic receptor muscarinic 1 (CHRM1) small molecule agonists, cell-based qHTS assay (AID 1963589); further: nearly all actives have a fitted effect of over 35% in size
Summary of the method: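 Calcium flux read-out: kinetic fluorescence at 1 sec intervals after pin-tool compound addition to dye-loaded CHRM1-CHO cells (human M1). Agonist mode; 15 concentrations tested in triplicate independent runs.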

[16] = cAMP Responsive Elements (CRE) small molecule agonists, cell-based qHTS assay (AID 1963590)
Summary of the method: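 Beta-lactamase reporter readout: LiveBLAzer B/G FRET substrate, 2 h at room temperature, added after 3 h compound treatment of CRE-bla HEK 293T cells at 37 C/5% CO2.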

[17] = target: Beta-2 adrenergic receptor (Homo sapiens) (UniProt P07550); assay: Adrenergic beta2 receptor (ADRB2) small molecule antagonists, cell-based qHTS assay (AID 1963592); further: series mostly up to about 92 µM; nearly all actives have a fitted effect of over 50% in size
Summary of the method: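 Assay format: CHO-ADRB2 cells, 18-20hr seeding at 37C/5% CO2, then compound plus 1nM isoproterenol agonist mix for 0.5hr RT. Homogeneous time-resolved fluorescence cAMP detection after 1hr, expressed as 665/615 nm ratio.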

[18] = target: D(2) dopamine receptor (Homo sapiens) (UniProt P14416); assay: Dopamine D2 receptor (DRD2) small molecule agonists, cell-based qHTS assay (AID 1963594); further: nearly all actives have a fitted effect of over 35% in size
Summary of the method: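 HEK293 cells stably expressing human DRD2, pre-treated with PDE inhibitor Ro20-1724 (0.1 mM final) and compound 10 min at room temperature, then stimulated with NKH477 (200nM […]) for 30 min. cAMP read by HTRF (665/620 nm).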

[19] = target: D(2) dopamine receptor (Homo sapiens) (UniProt P14416); assay: Dopamine D2 receptor (DRD2) small molecule antagonists, cell-based qHTS assay (AID 1963595; active means well fitted inhibition curve with a large enough effect in the signal ratio in the repeat runs, with a control signal flat; the % refers to the signal ratio)
Summary of the method: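 Stable D2 receptor HEK293 line, 24 h after seeding. Compound preincubated 10 min, then quinpirole (12 nM) with forskolin analogue NKH477 (200 nM), 30 min, room temperature. Detection by time-resolved FRET of cAMP.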

[20] = cAMP Responsive Elements (CRE) small molecule antagonists, cell-based qHTS assay (AID 1963591; active means well fitted inhibition curve with a large enough effect in the signal ratio in the repeat runs, not every such curve was filed as active; the % refers to the signal ratio)
Summary of the method: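 HEK293T CRE-bla; 18 h preincubation; compound pin-transfer; NKH477 0.25 uM final, 3 h, 37 C; LiveBLAzer FRET substrate 2 h RT.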

Measured: Potency

Sequence of D(2) dopamine receptor (Homo sapiens) (P14416 whole entry, looked up): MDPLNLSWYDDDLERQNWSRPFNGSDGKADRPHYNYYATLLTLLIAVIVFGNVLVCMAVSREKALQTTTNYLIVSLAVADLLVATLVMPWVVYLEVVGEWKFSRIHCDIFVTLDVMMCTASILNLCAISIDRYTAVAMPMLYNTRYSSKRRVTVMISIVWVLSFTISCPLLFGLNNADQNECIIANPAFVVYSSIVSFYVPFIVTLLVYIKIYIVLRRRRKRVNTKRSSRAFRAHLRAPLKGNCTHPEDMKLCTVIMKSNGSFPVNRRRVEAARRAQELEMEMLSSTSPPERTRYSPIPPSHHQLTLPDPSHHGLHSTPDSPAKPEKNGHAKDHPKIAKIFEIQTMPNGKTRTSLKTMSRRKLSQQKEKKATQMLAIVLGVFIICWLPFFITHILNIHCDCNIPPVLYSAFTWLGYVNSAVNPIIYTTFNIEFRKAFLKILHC
Sequence of 5-hydroxytryptamine receptor 2A (Homo sapiens) (P28223 whole entry, looked up): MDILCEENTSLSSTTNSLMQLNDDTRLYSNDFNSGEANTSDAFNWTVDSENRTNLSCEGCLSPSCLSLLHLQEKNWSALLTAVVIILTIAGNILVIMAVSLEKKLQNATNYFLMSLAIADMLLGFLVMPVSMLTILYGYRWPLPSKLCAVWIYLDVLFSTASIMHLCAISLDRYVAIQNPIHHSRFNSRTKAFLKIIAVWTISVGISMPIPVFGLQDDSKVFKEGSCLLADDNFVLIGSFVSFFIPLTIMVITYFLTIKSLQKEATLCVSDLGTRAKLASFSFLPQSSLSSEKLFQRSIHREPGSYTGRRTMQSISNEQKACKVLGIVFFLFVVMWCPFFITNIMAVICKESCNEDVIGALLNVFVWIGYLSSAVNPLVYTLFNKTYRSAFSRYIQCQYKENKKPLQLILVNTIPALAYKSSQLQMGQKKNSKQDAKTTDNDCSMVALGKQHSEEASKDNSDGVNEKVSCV
Sequence of Muscarinic acetylcholine receptor M1 (Homo sapiens) (P11229 whole entry, looked up): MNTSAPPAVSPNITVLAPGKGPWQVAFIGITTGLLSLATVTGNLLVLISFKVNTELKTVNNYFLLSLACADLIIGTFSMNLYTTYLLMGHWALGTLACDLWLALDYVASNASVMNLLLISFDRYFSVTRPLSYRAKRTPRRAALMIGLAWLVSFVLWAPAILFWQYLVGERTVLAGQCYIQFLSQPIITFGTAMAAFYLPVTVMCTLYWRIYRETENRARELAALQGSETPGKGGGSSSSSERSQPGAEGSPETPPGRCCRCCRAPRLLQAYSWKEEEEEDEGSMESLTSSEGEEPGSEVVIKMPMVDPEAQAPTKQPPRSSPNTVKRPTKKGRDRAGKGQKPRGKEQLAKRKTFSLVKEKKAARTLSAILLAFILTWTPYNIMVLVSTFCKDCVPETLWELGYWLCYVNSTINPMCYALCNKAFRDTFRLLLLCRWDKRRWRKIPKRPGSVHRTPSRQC
Sequence of Gonadotropin-releasing hormone receptor (Homo sapiens) (P30968 whole entry, looked up): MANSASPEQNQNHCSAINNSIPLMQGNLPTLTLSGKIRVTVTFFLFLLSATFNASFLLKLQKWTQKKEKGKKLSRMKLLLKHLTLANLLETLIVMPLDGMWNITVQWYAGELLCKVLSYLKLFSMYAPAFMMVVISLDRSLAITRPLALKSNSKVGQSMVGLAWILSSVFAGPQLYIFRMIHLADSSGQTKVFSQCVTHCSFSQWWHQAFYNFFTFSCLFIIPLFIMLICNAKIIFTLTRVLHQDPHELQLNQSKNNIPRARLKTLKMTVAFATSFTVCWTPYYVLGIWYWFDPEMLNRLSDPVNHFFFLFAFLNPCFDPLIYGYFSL
Sequence of Beta-2 adrenergic receptor (Homo sapiens) (P07550 whole entry, looked up): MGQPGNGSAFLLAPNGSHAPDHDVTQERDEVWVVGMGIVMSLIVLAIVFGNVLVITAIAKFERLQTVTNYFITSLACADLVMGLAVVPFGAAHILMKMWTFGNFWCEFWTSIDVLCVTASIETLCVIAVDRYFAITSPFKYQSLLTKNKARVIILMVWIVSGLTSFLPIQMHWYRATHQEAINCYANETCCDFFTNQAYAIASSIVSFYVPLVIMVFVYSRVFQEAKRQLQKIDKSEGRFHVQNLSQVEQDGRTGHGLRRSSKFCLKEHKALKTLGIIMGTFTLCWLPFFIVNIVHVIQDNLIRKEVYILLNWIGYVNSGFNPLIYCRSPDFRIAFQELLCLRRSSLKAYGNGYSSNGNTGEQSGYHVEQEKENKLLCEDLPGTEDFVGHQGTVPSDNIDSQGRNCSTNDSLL
Sequence of KiSS-1 receptor (Homo sapiens) (Q969F8 whole entry, looked up): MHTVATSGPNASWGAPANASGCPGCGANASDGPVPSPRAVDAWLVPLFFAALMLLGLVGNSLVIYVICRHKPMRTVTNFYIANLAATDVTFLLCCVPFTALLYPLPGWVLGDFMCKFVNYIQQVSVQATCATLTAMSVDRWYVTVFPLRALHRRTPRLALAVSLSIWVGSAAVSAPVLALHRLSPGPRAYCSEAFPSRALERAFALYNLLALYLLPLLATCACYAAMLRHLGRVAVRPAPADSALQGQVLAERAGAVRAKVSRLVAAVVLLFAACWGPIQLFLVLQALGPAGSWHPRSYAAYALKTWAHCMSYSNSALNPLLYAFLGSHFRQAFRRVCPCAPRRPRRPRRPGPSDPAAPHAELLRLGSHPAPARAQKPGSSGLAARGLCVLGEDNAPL

COC(C)(OC)OC
inactive: [1] | [2] | [3] | [4] | [5] | [6] | [7] | [8] | [9] | [10] | [11] | [12] | [13] | [14] | [15] | [16] | [17] | [18] | [19]

O=C(CCN1CCC(c2ccccc2)C1)c1ccc2c(c1)OCCO2 (stereo unspecified)
inactive: [1] | [2] | [3] | [4] | [5] | [6] | [7] | [8] | [9] | [10] | [11] | [12] | [13] | [14] | [15] | [16] | [17] | [18]

C=CN1CCCCCC1=O
inactive: [1] | [2] | [3] | [4] | [5] | [6] | [7] | [8] | [9] | [10] | [11] | [12] | [13] | [14] | [15] | [20] | [17] | [18] | [19]
